Assay [1] in a line: qHTS profiling for inhibitors of Plasmodium falciparum (3D7) proliferation (AID 743322).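 Also: infected erythrocytes exposed to compound for 72 h before lysis; 100% = DMSO vehicle wells and 0% = 0.29 µM artemisinin.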 To be noted: P. falciparum 3D7 proliferation; at 28.7 µM (top of the series). In outline:
(§1)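 Parasite DNA was quantified by SYBR Green I fluorescence (ex 485, em 535 nm) after overnight lysis in saponin/Triton buffer at room temperature. Cultures at 0.3% parasitemia and 2.5% hematocrit were first exposed to compound for 72 h at 37 C; signals were normalised to artemisinin (0.29 uM) and vehicle wells.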
Background: Quantitative high-throughput screening tests each substance at several concentrations.

Assay [2] is described as follows: qHTS profiling for inhibitors of Plasmodium falciparum (DD2) proliferation (AID 743323). To be noted: lower = more inhibition; at 28.7 µM (top of the series). The method, boiled down: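 Parasite DNA quantified by SYBR Green fluorescence (ex 485, em 535 nm) after saponin/Triton lysis and overnight dark incubation. Cultures: 0.3% parasitemia, 2.5% hematocrit, 72 h, 37 C; data scaled between DMSO and 0.29 uM artemisinin.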

The nature of assay [3]: qHTS profiling of the MIPE4 collection as inhibitors of Plasmodium falciparum (3D7) proliferation (AID 743344).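 Also: scaled between DMSO vehicle wells and 0.29 µM artemisinin as full inhibition.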 To be noted: P. falciparum 3D7 in erythrocytes, SYBR Green DNA fluorescence, 72 h; at 28.5 µM (top of the series) unless noted. The method, boiled down: as §1
Assay [4] is described as follows: qHTS profiling of the MIPE4 collection as inhibitors of Plasmodium falciparum (DD2) proliferation (AID 743345). To be noted: P. falciparum Dd2 in erythrocytes, SYBR Green DNA, 72 h; at 28.5 µM (top of the series) unless noted. In outline: as §1
Assay [5] can be described thus: qHTS profiling of the MIPE4 collection as inhibitors of Plasmodium falciparum (DD2) proliferation (Rep 2) (AID 743346). To be noted: P. falciparum Dd2 in erythrocytes, SYBR Green DNA, 72 h; at 28.5 µM (top of the series) unless noted. In outline: as §1
Assay [6] is described as follows: qHTS profiling of the MIPE4 collection as inhibitors of Plasmodium falciparum (HB3) proliferation (AID 743347).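 Also: plate controls were DMSO vehicle wells for no effect and artemisinin wells for full effect.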 To be noted: P. falciparum HB3 in erythrocytes, SYBR Green DNA, 72 h; at 28.5 µM (top of the series) unless noted. In outline: as §1
Assay [7] in a line: High-throughput drug toxicity screening in the BPDCN cell line Gen2.2 (AID 1224824).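 Also: cells exposed to compounds for 48 h before reading.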 To be noted: Gen2.2 BPDCN cells; at 45.8 µM (top of the series) unless noted. The method, boiled down:
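Seed 500 exponentially growing Gen2.2 cells/well; add compounds by pin tool; incubate 48 h, 37 °C, 5% CO2; add CellTiter-Glo, 15 min RT; read luminescence. % activity vs DMSO (100%) and bortezomib (0%).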

Assay [8] can be described thus: High-throughput drug toxicity screening in the BPDCN cell line Cal-1 (AID 1224825). To be noted: Cal-1 BPDCN cell viability, qHTS; at 45.8 µM (top of the series) unless noted. In outline:
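Viability of the BPDCN line Cal-1 is measured as ATP-based luminescence (CellTiter-Glo) following 48 h incubation with compounds. Percent activity uses DMSO-treated wells as 100% and 9.2 uM bortezomib as 0%.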

The nature of assay [9]: qHTS profiling for inhibitors of Plasmodium falciparum (HB3) proliferation (AID 743324).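 Also: 100% = DMSO vehicle wells and 0% = artemisinin-treated control wells.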 To be noted: Plasmodium falciparum HB3 blood-stage proliferation; at 28.7 µM (top of the series). In outline: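 SYBR Green fluorescence (485 ex/535 em) of lysed cultures, incubated overnight at room temperature in the dark, quantifies parasite DNA. Infected erythrocytes at 0.3% parasitemia and 2.5% hematocrit were exposed 72 h; values normalized to DMSO and 0.29 uM artemisinin controls.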

Structures are written as SMILES.

Turning to `CC=C1NC(=O)[C@H]2CSSCCC=C[C@H](CC(=O)N[C@H](C(C)C)C(=O)N2)OC(=O)[C@H](C(C)C)NC1=O`, in [1], the remaining parasite growth % (stronger effect = lower value) was found to be 95.6%. The activity, percent of control in [2] turned out to be 92.5%. For the same molecule, the parasite growth, % of DMSO control in assay [3] is 5.8%. The molecule also gave a parasite growth remaining, % of DMSO control (lower = more inhibition) in assay [4] of 8.63%. The parasite growth, % of control (lower = inhibition) in assay [5] is 12.2%. Further, the growth, % of control in assay [6] was determined as 8.43%. Also, the cell viability, % of control (lower = more cytotoxic) in [7] came out at 5.71%. Moreover, in [8], the viability (% of control) was determined as 4.69%.

Take `COc1cc2nccc(Oc3ccc(NC(=O)C4(C(=O)Nc5ccc(F)cc5)CC4)cc3)c2cc1OC`: the remaining parasite growth % (stronger effect = lower value) in assay [1] worked out at 3.02%. Also, the activity, percent of control in assay [2] was determined as 14.8%. In [3], this molecule had a parasite growth, % of DMSO control of 3.93%. This molecule displayed a parasite growth remaining, % of DMSO control (lower = more inhibition) in [4] of 10.7%. The molecule also registered a parasite growth, % of control (lower = inhibition) in assay [5] of 7.46%. Moreover, the growth, % of control in assay [6] worked out at 2.54%. Further, the cell viability, % of control (lower = more cytotoxic) in [7] came out at 5.49%. For the same molecule, in assay [8], the viability (% of control) amounted to 5.29%.

As for `CCN1CCN(Cc2ccc(-c3cc4c(N[C@H](C)c5ccccc5)ncnc4[nH]3)cc2)CC1`, the remaining parasite growth % (stronger effect = lower value) in assay [1] was -0.0025%. Also, the activity, percent of control in assay [2] came out at 1.84%. For the same molecule, in assay [9], the remaining proliferation (% of control), lower = more inhibition was found to be 0.0196%. In assay [3], this molecule gave a parasite growth, % of DMSO control of 5.16%. In [4], the parasite growth remaining, % of DMSO control (lower = more inhibition) is 8.31%. The parasite growth, % of control (lower = inhibition) in assay [5] was 7.53%. In addition, the growth, % of control in assay [6] came to 8.9%. Moreover, the cell viability, % of control (lower = more cytotoxic) in [7] was determined as 42.9%. For the same molecule, the viability (% of control) in assay [8] worked out at 6.05%.

For `CC(C)(C)c1cnc(CSc2cnc(NC(=O)C3CCNCC3)s2)o1`, in assay [1], the remaining parasite growth % (stronger effect = lower value) came to 9.96%. In addition, the activity, percent of control in [2] came to 6.95%. Moreover, in assay [3], the parasite growth, % of DMSO control stood at 11.9%. For the same molecule, the parasite growth remaining, % of DMSO control (lower = more inhibition) in assay [4] was determined as 13%. In assay [5], this molecule had a parasite growth, % of control (lower = inhibition) of 24.1%. In addition, the growth, % of control in assay [6] is 12.8%. In addition, the cell viability, % of control (lower = more cytotoxic) in assay [7] came out at 1.75%. Further, the viability (% of control) in assay [8] amounted to 1.24%.

As to `CC(C)(C)c1cc(C(C)(C)C)c(NC(=O)c2c[nH]c3ccccc3c2=O)cc1O`, the remaining parasite growth % (stronger effect = lower value) in assay [1] turned out to be 33.5%. Besides, the activity, percent of control in assay [2] was found to be 28.9%. In addition, the remaining proliferation (% of control), lower = more inhibition in assay [9] was found to be 18.9%. Also, in assay [3], the parasite growth, % of DMSO control turned out to be 106%. In [4], this molecule displayed a parasite growth remaining, % of DMSO control (lower = more inhibition) of 95.2%. Moreover, in assay [6], the growth, % of control was 57.9%. Further, in assay [7], the cell viability, % of control (lower = more cytotoxic) came to 105%. The viability (% of control) in assay [8] came out at 102%.

For `CC(=O)c1c(C)c2cnc(Nc3ccc(N4CCNCC4)cn3)nc2n(C2CCCC2)c1=O`, the remaining parasite growth % (stronger effect = lower value) in assay [1] stood at 0.348%. Moreover, the activity, percent of control in assay [2] was 4.74%. Also, the remaining proliferation (% of control), lower = more inhibition in [9] was 0.446%. Besides, the parasite growth, % of DMSO control in assay [3] is 5.54%. Also, the parasite growth remaining, % of DMSO control (lower = more inhibition) in assay [4] turned out to be 6.84%. Moreover, the growth, % of control in [6] came to 2.45%. Further, the cell viability, % of control (lower = more cytotoxic) in [7] came to 8.1%. Further, the viability (% of control) in assay [8] came out at 3.89%.

Regarding `Cn1cc(-c2[nH]c3cc(NC(=O)[C@H](N)C4CCCCC4)cc4c3c2C=NNC4=O)cn1`, the remaining parasite growth % (stronger effect = lower value) in assay [1] is -2.18%. Moreover, in [2], the activity, percent of control is -0.309%. The remaining proliferation (% of control), lower = more inhibition in [9] is -1.93%. In assay [3], this molecule yielded a parasite growth, % of DMSO control of 3.34%. In assay [4], this molecule came in with a parasite growth remaining, % of DMSO control (lower = more inhibition) of 5.92%. Besides, the parasite growth, % of control (lower = inhibition) in [5] is 4.04%. In assay [6], this molecule yielded a growth, % of control of 2.91%. Besides, the cell viability, % of control (lower = more cytotoxic) in [7] amounted to 28.9%. In addition, the viability (% of control) in assay [8] worked out at 4.56%.

As to `Cc1ccc(-c2ncn(-c3ccc(Nc4nccc(-c5cccc(N6CCOCC6)c5)n4)cc3)n2)cn1`, the remaining parasite growth % (stronger effect = lower value) in [1] was 3.9%. In addition, the activity, percent of control in [2] is 4.15%. Moreover, the remaining proliferation (% of control), lower = more inhibition in [9] was determined as 5.18%. In [3], this molecule showed a parasite growth, % of DMSO control of 5.55%. This molecule also gave a parasite growth remaining, % of DMSO control (lower = more inhibition) in assay [4] of 6.69%. The parasite growth, % of control (lower = inhibition) in assay [5] turned out to be 11.5%. For the same molecule, in assay [6], the growth, % of control worked out at 8.45%. In assay [7], the cell viability, % of control (lower = more cytotoxic) was 5.12%. Besides, the viability (% of control) in assay [8] is 3.62%.

The record behind these values is PubChem BioAssay (NCATS).
